VDR inh: Inhibitors of the vitamin D receptor (VDR): qHTS. Potency, µM, for inactives: max response, negative = inhibition, actives largely listed as inhibitors. 400,000 compounds, 0.93% hits. Vitamin D3 receptor (Homo sapiens), P11473. VDR-SRC2-3 peptide fluorescence polarization, 2 h
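Fluorescence polarization assay measuring small-molecule disruption of VDR binding to the coregulator peptide SRC2-3. Compounds were pin-transferred (23 nl) into the reagent mix and incubated 2 h at room temperature before reading.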
GCN5L2 inh: qHTS Assay for Inhibitors of GCN5L2; GCN5L2 HAT assay, ThioGlo1 CoA-SH fluorescence; Potency, µM (titrated, usually from 58.9 µM), for the others: top-dose activity change, negative = inhibition, hits mostly inhibitors; 390,000 compounds, 0.21% hits; AID 504327, 2011
Target sequence (Q92830 whole entry, looked up): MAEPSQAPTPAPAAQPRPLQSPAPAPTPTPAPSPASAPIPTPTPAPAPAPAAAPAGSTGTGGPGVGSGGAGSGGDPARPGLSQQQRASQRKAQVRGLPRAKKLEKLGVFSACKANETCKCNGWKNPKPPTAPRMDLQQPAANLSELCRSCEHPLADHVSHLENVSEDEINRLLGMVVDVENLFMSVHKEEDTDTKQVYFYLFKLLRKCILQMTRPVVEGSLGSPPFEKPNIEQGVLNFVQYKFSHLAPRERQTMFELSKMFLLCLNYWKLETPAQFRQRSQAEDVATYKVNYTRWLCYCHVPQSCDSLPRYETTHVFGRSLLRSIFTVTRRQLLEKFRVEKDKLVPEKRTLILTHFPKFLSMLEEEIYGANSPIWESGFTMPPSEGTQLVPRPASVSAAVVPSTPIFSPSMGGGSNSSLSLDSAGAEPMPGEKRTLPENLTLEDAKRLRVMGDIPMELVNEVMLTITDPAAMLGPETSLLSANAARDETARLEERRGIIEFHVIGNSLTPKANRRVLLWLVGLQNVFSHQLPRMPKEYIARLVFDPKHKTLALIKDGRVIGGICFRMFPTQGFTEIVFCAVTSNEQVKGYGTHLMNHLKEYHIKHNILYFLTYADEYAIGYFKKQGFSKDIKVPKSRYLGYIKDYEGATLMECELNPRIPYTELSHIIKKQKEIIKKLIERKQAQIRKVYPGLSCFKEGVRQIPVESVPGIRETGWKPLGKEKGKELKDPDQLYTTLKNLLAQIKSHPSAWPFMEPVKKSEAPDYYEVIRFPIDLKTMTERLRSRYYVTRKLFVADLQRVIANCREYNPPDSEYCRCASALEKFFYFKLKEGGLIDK
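Free CoA generated was detected with ThioGlo1 (50uM) fluorescence at Ex340nm/Em540nm, read immediately and after 20 min at room temperature. Enzyme, 20 nM in HEPES pH 7.5 buffer, saw compounds 15 min before adding 75uM H3(1-25) peptide and 70uM acetyl-CoA.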
PLK1 PBD block: qHTS for Inhibitors of PLK1-PDB (polo-like kinase 1 - polo-box domain): Primary Screen; Potency, µM, without a hit: max response, negative = inhibition, actives largely listed as inhibitors; 360,000 compounds, 2.8% hits; Plk1 PBD binding of FITC phosphopeptide, fluorescence polarization; Serine/threonine-protein kinase PLK1 (Homo sapiens), P53350; also: series mostly up to about 57 µM; nearly all actives have a fitted effect of over 65% in size
ALOX12 inh: Primary qHTS assay for inhibitors of human arachidonate 12S-lipoxygenase (ALOX12): Round 2; purified 12hLO, xylenol orange hydroperoxide absorbance; Potency, µM (series often up to 108 µM), for the others: top-dose activity change, negative = inhibition, usual class: inhibitors; 580,000 compounds, 1.1% hits; AID 1671190, 2021
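Purified human 12hLO (150 nM final) in 25 mM Hepes, 0.01% Triton X-100, pH 7.0 was preincubated 15 min at room temperature with compound. Then 40 uM arachidonic acid was added, 30 min. Hydroperoxide was read by Fe-XO absorbance ratio 573/405 nm.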
Numbers without * were called inactive; ? = inconclusive; . = no result shown; [ ] = another dose, or the depositor's remark. A selection: hits, their analogues and other compounds. The true share with any hit is near 3%. Calls follow the shape of the dose curve; as a rule, active = well fitted curve in the direction sought with a large enough effect; inconclusive = small, poorly fitted or top-dose-only effect, or another doubt; inactive = no such curve, though single readings can be large; an effect the other way counts as inactive or inconclusive. % is scaled to controls: 0 for no effect and ±100 for the full control effect; potency is read from the fitted curve at half-maximal effect.

SMILES	VDR inh	GCN5L2 inh	PLK1 PBD block	ALOX12 inh
CC1CCC2(CC1)NC(=S)N(c1ccccc1)N2 (stereo not given)	-9%	?	-10%	?
COc1cccc(CNC(=O)CCNS(=O)(=O)c2ccc(Br)s2)c1	?	-5%	27µM*	0%
C/C(=N\NC(=O)Cc1cccc2ccccc12)c1cccc(NC(=O)c2ccc(Cl)cc2)c1	.	.	.	9%
Cc1cc(C(=O)COc2ccc3ccc(=O)oc3c2)c(C)n1CC(F)(F)F	.	.	.	-3%
COc1ccccc1NC(=O)CSc1nc(-c2ccc(C(C)(C)C)cc2)c(C#N)c(=O)[nH]1	3%	?	.	?
COc1cc(Nc2nc3ccccc3nc2NS(=O)(=O)c2cccc(C)c2)cc(OC)c1	.	.	.	-7%
COc1ccc(Nc2nc(COC(=O)c3ccc4c(c3)C(=O)N(C)C4=O)cs2)cc1	.	.	.	6%
Cc1ccc(S(=O)(=O)CC(=O)c2cc3cccc(C)c3oc2=O)cc1	7%	-19%	19µM*	?
O=C(Nc1ccc(Cc2ccncc2)cc1)C1CCC(N2C(=O)C3C4C=CC(C5CC45)C3C2=O)CC1 (stereo not given)	4%	-6%	-5%	-12%
Cc1ccc(CN2CCC(CNC(=O)Nc3cn(CC(C)C)c(=O)c4ccccc34)C2)cc1 (stereo not given)	.	.	.	45µM*
CC(=O)c1cccc(NC(=O)C2C3C=CC(C3=C(c3ccccc3)c3ccccc3)C2C(=O)O)c1 (stereo not given)	-15%	-5%	34µM*	0%
COc1cc(C2NC(=S)NC(c3ccccc3)=C2C(C)=O)ccc1O (stereo not given)	-11%	-3%	-22%	-21%
COc1ccc(N2C(S)=C(C#N)C(=O)NC2c2ccco2)cc1 (stereo not given)	40µM*	-8%	?	45µM*
O=C(c1ccc(Cl)cc1)C(CN1CCCC1)c1ccccc1 (stereo not given)	25µM*	-3%	0%	0%
O=C(CN1C(=O)NC(c2ccc(Cl)cc2)C2=C1COC2=O)NC1CCCC1 (stereo not given)	.	.	.	25%
COc1ccc(C2(C(=O)N3CC(CO)C4(CCNCC4)C3)CCCCC2)cc1 (stereo not given)	.	.	.	32µM*
CCc1ccc(NC(=O)NC(C(=O)N2CCc3ccccc32)c2ccccc2)cc1 (stereo not given)	.	.	.	5%
O=C(CSc1ccccn1)N1CCCC(Nc2ccccc2)C1 (stereo not given)	-1%	-8%	?	-13%
CC(C)C[C@@H]1N[C@H](C(=O)NCc2ccc(C#N)cc2)Cc2c[nH]c3cccc1c23	.	.	.	-15%[176 µM]
CC(C)(C)CC(=O)Nc1ccncc1	.	.	.	-29%
CCOC(=O)c1cc(S(=O)(=O)Nc2ccc(OCc3ccccc3)cc2)[nH]n1	.	.	.	8.9µM*
CC(C)(C)NC(=O)Cn1cc(S(=O)(=O)Cc2ccc(F)cc2)c2ccccc21	10%	-5%	.	-30%
O=c1c2ccccc2nc(COc2ccccc2)n1/N=C/c1ccc(O)c(O)c1	1%	-5%	-1%	3.5µM*
Cc1cccc[n+]1Cc1ccccc1	.	.	.	16µM*
Cc1cccc(NC(=S)NNC(=O)c2ccco2)c1	1%	-3%	-17%	15%
SMILES	VDR inh	GCN5L2 inh	PLK1 PBD block	ALOX12 inh
Cc1c(C(=O)NC2=NCCS2)sc2cccc(F)c12	.	.	.	1%
COC(=O)c1ccc(-n2nnnc2SC)cc1	-18%	1%	21µM*	-20%
O=C1CC(NNc2ccccc2)C(=O)N1c1ccc(N2CCCCC2)cc1 (stereo not given)	?	1%	-28%	6.3µM*
NC(=S)N=Nc1ccc(O)cc1	?	.	27µM*	?
O=C(O)CN1C(=O)C=CC1=O	.	.	?	-16%
CCCCCCn1c(=O)n2n(c1=O)C[C@]1(OC(=O)NCc3ccccc3)CN(S(=O)(=O)c3ccc(C)cc3)C[C@]1(O)C2	.	.	-3%	?
COc1ccc(NCC(=O)N/N=C/c2cc([N+](=O)[O-])ccc2N2CCCC2)cc1	?	-7%	13µM*	-8%
CCc1ccc(S(=O)(=O)Nc2cc(SCC(=O)O)c(O)c3ccccc23)cc1	?	-3%	1.2µM*	?
COc1ccc(-c2c(C)n([O-])c(C)c(C)[n+]2=O)cc1	-4%	-4%	24µM*	7%
CC(=O)c1cccc(NC(=O)C(Sc2ccc(C(F)(F)F)cn2)c2ccccc2)c1 (stereo not given)	.	.	.	-43%
Cc1ccccc1C1CC(=O)Oc2cc(O)ccc21 (stereo not given)	-7%	-5%	17µM*	.
Cc1ccc(C(=O)O)cc1-c1ccc(C=C2C(=O)c3ccccc3C2=O)o1	-11%	?	?	?
CCOC(=O)/C=C/CCCC=O	6%	.	.	.
COc1ccccc1NC(=S)NCCC(c1ccccc1)c1ccccc1	-27%	-7%	-3%	35µM*

High-throughput results as filed in PubChem.
